Shown is part of a subset that was picked to be rich in hits.
EZH2 inh: EZH2 (human) methyltransferase inhibition. PRC2 H3K27 methylation, DELFIA TRF, 1 h. AID 651548. Q15910. hit rate 0.35% among 57,000. inhibition, % at 12.5 µM;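 active = mean inhibition of replicates at least 50% and every single replicate also reaching 50%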;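 note: dimethyl H3K27 on biotinylated H3 21-44 peptide detected by antibody; plate controls were median neutral control wells for no effect and median positive control wells for full effect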
Target sequence (Q15910 whole entry, looked up): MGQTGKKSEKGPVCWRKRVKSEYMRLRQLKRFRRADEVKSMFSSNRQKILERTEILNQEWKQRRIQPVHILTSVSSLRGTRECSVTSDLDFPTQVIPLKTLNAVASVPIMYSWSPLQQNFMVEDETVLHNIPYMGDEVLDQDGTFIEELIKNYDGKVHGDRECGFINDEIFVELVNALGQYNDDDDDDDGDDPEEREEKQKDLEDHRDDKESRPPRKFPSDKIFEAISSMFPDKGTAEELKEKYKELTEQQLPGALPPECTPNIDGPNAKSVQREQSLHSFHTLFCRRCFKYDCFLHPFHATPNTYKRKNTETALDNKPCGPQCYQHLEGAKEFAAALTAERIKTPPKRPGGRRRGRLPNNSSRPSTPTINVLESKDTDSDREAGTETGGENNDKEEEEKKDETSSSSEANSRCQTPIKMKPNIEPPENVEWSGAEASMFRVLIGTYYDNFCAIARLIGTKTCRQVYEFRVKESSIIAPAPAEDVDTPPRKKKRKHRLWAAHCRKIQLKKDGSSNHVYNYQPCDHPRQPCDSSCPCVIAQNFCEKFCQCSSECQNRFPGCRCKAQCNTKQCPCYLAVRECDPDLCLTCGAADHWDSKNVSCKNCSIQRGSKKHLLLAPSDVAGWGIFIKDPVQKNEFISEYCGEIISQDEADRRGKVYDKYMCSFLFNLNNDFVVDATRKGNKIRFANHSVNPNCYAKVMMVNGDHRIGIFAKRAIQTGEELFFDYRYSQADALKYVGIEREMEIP
The depositor's hits bear a star.

SMILES	EZH2 inh
COc1ccc(-n2c(C)c(C(C)=O)c3cc(OCC(N)=O)ccc32)cc1	24
NC(=O)CSc1nc2c(c(=O)n1Cc1ccccc1)C1(CCCC1)Cc1ccccc1-2	-13
O=C(CN1C(=O)C2C3C=CC(C4CC34)C2C1=O)Nc1ccc(Oc2ccc(Br)cc2)cc1 (stereo unspecified)	5
O=C(Nc1cccc(C(F)(F)F)c1)c1cc([N+](=O)[O-])ccc1NCc1cccnc1	16
Cc1ccc(S(=O)(=O)NC(C)C(=O)Nc2cccc(C(F)(F)F)c2)cc1 (stereo unspecified)	-2
N#Cc1c(C(F)(F)F)cc(-c2cccs2)nc1SCC(=O)Nc1c(F)cccc1F	-8
O=C(O)CCCCCCC(=O)N/N=C/CCC1CCCCC1	11
CS(=O)(=O)N(CC(=O)Nc1cc(Cl)cc(Cl)c1)c1cccc(Cl)c1	-3
O=C(c1ccccc1)c1cc(Br)ccc1NC(=O)C1CC=CCC1C(=O)O (stereo unspecified)	0
C[C@H]1CN([C@@H](C)CO)S(=O)(=O)c2ccc(/C=C/c3ccccc3)cc2O[C@H]1CN(C)Cc1ccccc1	10
COC(=O)C1=COC(O[C@@H]2O[C@H](CO)[C@@H](O)[C@H](O)[C@H]2O)[C@@H]2[C@@H](C)[C@@H](OC(=O)/C=C/c3ccc(O)c(O)c3)[C@@H](O)[C@H]12 (stereo partly specified)	4
Cc1ccc(C(=O)O)cc1S(=O)(=O)N(CCO)CCO	6
C[C@@H]1CN([C@@H](C)CO)S(=O)(=O)c2ccc(C3=CCCCC3)cc2O[C@@H]1CN(C)Cc1ccccc1	27
COc1ccc(-c2nc(SCC(=O)Nc3ccc(Br)c(Cl)c3)n[nH]2)cc1	57*
COc1ccccc1-n1nnnc1SCC(=O)Nc1cc(OC)c(OC)c(OC)c1	-1
Cc1cccc(OCC(=O)Nc2c[nH]c(=O)[nH]c2=O)c1C	7
Cc1ccc(C(C)C)c(OCCSc2nc3ncnc(N)c3[nH]2)c1	-3
O=C(CCNc1ccc(Cl)c(C(F)(F)F)c1)c1ccccc1	56*
COc1cccc(NC(=O)CCc2nc(-c3ccc(OC)c(OC)c3)no2)c1	-11
COc1ccc(NC(=O)CN2C(=O)c3cccc4cccc2c34)cc1OC	-19
COc1ccc(/C=N/NC(=O)c2ccccc2O)cc1Br	-8
COC(=O)c1ccccc1NC(=O)CSC1=NC(c2ccccc2)CC(=O)N1 (stereo unspecified)	-12
N#Cc1c(-c2ccccc2)nc(SCC(=O)N(c2ccccc2)c2ccccc2)[nH]c1=O	52*
CSc1nc2sc3c(c2c2nnc(SCC(=O)Nc4ccccc4)n12)CCC3	15
C=C1CC(O)C2C(=C)C(=O)OC2C2C(=C)C(OC3OC(CO)C(O)C(OC(=O)/C=C/c4ccc(O)c(O)c4)C3O)CC12 (stereo unspecified)	76*
SMILES	EZH2 inh
COc1ccc(-c2nc(SCC(=O)Nc3cccc(Br)c3)n[nH]2)cc1	2
CCn1c(SCC(=O)Nc2cc(C)ccc2OC)nnc1-c1ccc(Cl)cc1	2
COc1cc(/C=C/c2ccc(OC)cc2OC)cc(OC)c1	51*
COc1ccc(NC(=O)Cn2nnc(-c3ccccc3Cl)n2)c(OC)c1	-7
C[C@H](CO)N1C[C@H](C)[C@@H](CN(C)Cc2ccc(F)cc2)Oc2cc(Br)ccc2S1(=O)=O	58*
COc1ccc(C(=O)CSc2nnc(-c3ccc(C)cc3)n2-c2ccc(C)cc2)cc1	20
C=CCn1c(=O)c(C(=O)NCCO)c(O)c2ccccc21	-7
Cc1ccc(-c2ccc3c(c2)O[C@H](CN(C)Cc2ccc(C(=O)O)cc2)[C@@H](C)CN([C@@H](C)CO)S3(=O)=O)cc1	44
CC(C)=CCc1cc(/C=C2\OC(=O)C(c3cc4c(cc3O)OC(C)(C)CC4)C2=O)ccc1O (stereo unspecified)	78*
CCCc1cc(=S)sc(N)n1	10
Cc1cc2nn(-c3ccc(C(C)C)cc3)nc2cc1NC(=O)COc1ccccc1[N+](=O)[O-]	-21
CS(=O)(=O)CCC(C(=O)N1CCCCC1)N1C(=O)c2cc(Cl)c(Cl)cc2C1=O (stereo unspecified)	1
COc1ccc2c(c1)c(CC(=O)O)c(C)n2C(=O)c1ccc(Cl)cc1	7
CO[C@H](CN(C)S(=O)(=O)c1ccc(C)cc1)[C@H](C)CN(Cc1ccccc1Cl)[C@@H](C)CO	42
COc1ccccc1CC(=O)Nc1ccc(-c2noc(-c3cc(OC)c(OC)c(OC)c3)n2)cc1	8
O=C(O)C1CC=CCC1C(=O)Nc1ccc(S(=O)(=O)N2CCc3ccccc32)cc1 (stereo unspecified)	-22
CCCCCCN(CCCCCC)C(=O)Cc1c(-c2ccc(F)cc2)[nH]c2ccccc12	20
COC(=O)C(CC#Cc1ccc2c(c1)[C@]1(C(=O)N2)[C@H](c2ccccc2OCCO)N2[C@H](c3ccccc3)[C@H](c3ccccc3)OC(=O)[C@H]2[C@@H]1C(=O)O)C(=O)OC	69*
O=C(N/N=C/c1ccc(O)cc1O)c1ccccc1O	14
COc1ccc(NC(=O)CNC(=O)c2ccc(F)cc2)cc1	-1
CC(C)(O)C#Cc1ccccc1C(=O)NC(CC(=O)O)c1ccccc1 (stereo unspecified)	-7
O=C(Cn1cnc2ccccc2c1=O)Nc1ccccc1Br	0
COc1ccc(C(=O)CC2(O)C(=O)N(Cc3ccccc3Cl)c3ccc(Cl)cc32)cc1OC (stereo unspecified)	-4
O=C(CNS(=O)(=O)c1ccccc1)Nc1ccc(Cl)c(C(F)(F)F)c1	0
CCOC(=O)c1sc(NC(=O)CSc2nc3c(c(C(F)(F)F)n2)CCCC3)c(C#N)c1C	4
SMILES	EZH2 inh
COc1cc(O)c(OC)c2c1C(=O)CC(c1ccccc1)O2 (stereo unspecified)	77*
Cc1ccc(N(C(C)C(=O)Nc2ccc(Br)c(C)c2)S(C)(=O)=O)cc1 (stereo unspecified)	9
COC(=O)C1=CO[C@@H](O[C@@H]2O[C@H](CO)[C@@H](O)[C@H](O)[C@H]2O)C2C1CCC2(C)O (stereo partly specified)	18
CCn1c(SCC(=O)Nc2ccc(Cl)cc2Cl)nnc1-c1cc(Br)ccc1O	10
O=C(O)c1cccc(CSc2nc(-c3ccc(Cl)cc3)cc(C(F)(F)F)n2)c1	50*
C[C@H](CO)N1C[C@H](C)[C@H](CN(C)Cc2ccccc2)Oc2cc(C3=CCCCC3)ccc2S1(=O)=O	22
